High-throughput results (PubChem)
Only some compounds are listed: those with a hit (about 19% of all), similar ones and a draw of the others.
IL1B secr inh: blocks inflammasome-driven IL-1 beta release. THP-1 LPS/ATP IL-1B secretion, AlphaLISA, 16 h; hits give low values. AID 743279. activity change, % at 57.5 µM. actives 4.7% (n = 360,000); in the data active = activity change below about -50%; inconclusive = mostly about -30% to -49%
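THP-1 cells pretreated 1 hr with compounds (up to 57.5 uM final), then stimulated with LPS (250 ng/mL final) plus ATP (1.25 mM final); secreted IL-1B measured by AlphaLISA after 16 hr, decreased signal indicating inhibition.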
DT40 TDP1 CPT: DT40-hTDP1 cell growth loss with CPT | chicken DT40 Tdp1-/-;hTDP1 cells + 20 nM CPT, ATP luminescence, 48 h | Potency, µM (top dose mostly 46.2 µM), without a hit: at the top dose activity change, negative = growth inhibition, hits mostly inhibitors | actives 12% (n = 420,000) | AID 686979; also: potency is read from the fitted curve at half-maximal effect; nearly all actives have a fitted effect of over 55% in size
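Chicken DT40 Tdp1-/- cells complemented with human TDP1, 400 cells/well, exposed to compounds plus 20 nM camptothecin for at least 48 h at 37 C; viability read as ATP content by CellTiter-Glo luminescence.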
HT1080-NT tox: kills 2HG-producing HT-1080-NT fibrosarcoma cells; HT-1080-NT fibrosarcoma viability, CellTiter-Glo ATP luminescence, 48 h; AID 686970; actives 1.6% (n = 360,000); Potency, µM (titrated, usually from 46.1 µM), inactives show top-dose activity, negative = less viability, hits mostly cytotoxic;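 also: NT is the 2HG producing partner of a matched IDH1 knockdown line; potency is read from the fitted curve at half-maximal effect; 0% = DMSO-treated cells and -100% = media-only wells without cells; nearly all actives have a fitted effect of over 55% in size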
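Viability of the 2HG-overproducing fibrosarcoma line after 48 hours of compound exposure at 37 degrees C was determined by luminescence with CellTiter-Glo, and concentration-effect curves were then fitted and categorized.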
ELG1 DNA repair: inhibitors of ELG1-dependent DNA repair in HEK293T cells; HEK293T ELG1-luciferase reporter, luminescence, 16 h; DNA damage induced by 5-fluorouridine; Potency, µM (top dose mostly 46.1 µM), for the others: at the highest dose activity change, negative = inhibition, most hits filed as inhibitors; actives 2.3% (n = 330,000); AID 504467; also: potency is read from the fitted curve at half-maximal effect; nearly all actives have a fitted effect of over 55% in size
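Reporter activity after DNA damage by 5-fluorouridine is monitored. Compound-treated cells incubate 16 hr at 37 °C, then ONE-Glo is added for 30 min before luminescence reading.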
DT40 TDP1 no CPT: qHTS for Inhibitors of human tyrosyl-DNA phosphodiesterase 1 (TDP1): qHTS in cells in absence of CPT; DT40 Tdp1-/- hTDP1 cells, no CPT, ATP luminescence, 48 h; AID 686978, 2013; Potency, µM (top dose mostly 46.2 µM), for inactives: at the top dose activity change, negative = growth inhibition, actives largely listed as inhibitors; actives 15% (n = 420,000); also: potency is read from the fitted curve at half-maximal effect; nearly all actives have a fitted effect of over 55% in size
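Chicken DT40 Tdp1-/- cells stably complemented with human TDP1 were seeded at 400 cells/well with DMSO in place of 20 nM camptothecin. After compound pinning, cells grew at least 48 hr at 37 °C; viability read by CellTiter-Glo luminescence.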
HT1080 IDH1KD tx: kills HT-1080 cells with IDH1 knockdown; HT-1080 IDH1 knockdown viability, ATP luminescence, 48 h; actives 2% (n = 360,000); Potency, µM (doses to about 46.1 µM), inactives show top-dose activity, negative = toxicity, most hits filed as cytotoxic;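 also: potency is read from the fitted curve at half-maximal effect; 0% = DMSO wells and -100% = cell-free medium wells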
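% activity derives from luminescence (CellTiter-Glo), normalised to DMSO and no-cell wells. HT-1080-IDH1KD cells, 750/well, had 48 h compound exposure at 37 °C.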
* marks the source's active call; other numbers are inactive results; ? = inconclusive; . = no result shown; [ ] = another dose, or the depositor's remark. Unless noted, calls follow the shape of the dose curve; as a rule, active = well fitted curve in the direction sought with a large enough effect; inconclusive = small, poorly fitted or top-dose-only effect, or another doubt; inactive = no such curve, though single readings can be large; an effect the other way counts as inactive or inconclusive. Unless noted, % is scaled to controls: 0 for no effect and ±100 for the full control effect.

SMILES	IL1B secr inh	DT40 TDP1 CPT	HT1080-NT tox	ELG1 DNA repair	DT40 TDP1 no CPT	HT1080 IDH1KD tx
COC(=O)[C@H](Cc1c[nH]c2ccccc12)NCc1cccc(B(O)O)c1	-66*	24%	-2%	.	-2%	3%
O=C(NC1CCCCC1)NC1C2CC3CC(C2)CC1C3 (stereo not given)	9	?	5%	10%	?	0%
CCCCNC(=O)c1cc(C)nc2ccccc12	0	-3%	11%	9%	11%	10%
COc1ccc(-c2ccc(CCC(=O)O)n2-c2ccc(Cl)cc2C)cc1	.	-5%	.	.	-18%	.
CCOc1ccc(CNCc2ccc(C(=O)O)cc2)cc1OC	1	0%	22%	13%	0%	17%
O=C(NNC(=O)c1ccccc1C(=O)O)c1ccc(S(=O)(=O)N2CCCCC2)cc1	-4	-2%	-3%	16%	-4%	0%
Cn1nnc2c(N3CCN(Cc4ccccc4)CC3)ncnc21	.	?	2%	.	16µM*	14%
CCCNC(=O)C1(C)CCCN(C(=O)c2cccc(Cl)c2)C1 (stereo not given)	-5	5%	20%	.	-5%	6%
COc1cccc(NC(=O)CCN2CCN(c3ccccc3)CC2)c1	.	?	.	.	10µM*	.
CCn1cnc2cc(NC(=O)c3cccs3)ccc21	-18	-12%	-1%	?	-2%	-4%
C=CCSc1cc(C)nc2c(-c3ccccc3)c(C)nn12	13	?	?	-10%	?	?
COc1cccc(N2C(=O)C(CC(=O)Nc3cccc(F)c3)N(C(C)C)C2=O)c1 (stereo not given)	.	-22%	.	.	-9%	.
Cc1cc(NC(=O)CCS(=O)(=O)c2nc(-c3ccccc3)cc(C(F)(F)F)n2)no1	-121*	1.6µM*	?	?	1.8µM*	-14%[9.24 µM]
COc1ccc(CCN(C)C(=O)C2CCCN(C3CCN(Cc4ccccc4)CC3)C2)cc1OC (stereo not given)	-11	?	-9%	-9%	-28%	-2%
COc1cc(/C=N/NS(=O)(=O)c2ccc(C)cc2)ccc1OCc1cccc(C(=O)O)c1	8	-6%	0%	?	-5%	-1%
CCOc1ccccc1NC(=O)c1c2c(nc3ccccc13)C(=O)N(C1CCCCC1)C2	.	6.5µM*	.	.	5.8µM*	.
COc1ccc(C(C[N+](=O)[O-])c2c(-c3ccccc3)cc3ccccn23)c(OC)c1 (stereo not given)	-11	2.9µM*	?	?	5.2µM*	?
CN(C(=O)C1Cc2c(-c3ccccc3Oc3ccccc3)ccnc2O1)c1ccccc1 (stereo not given)	-6	?	?	.	?	-12%
O=C(Nc1cccc([N+](=O)[O-])c1)c1cccc(C(=O)Nc2cccc([N+](=O)[O-])c2)c1	-22	?	1%	?	7.3µM*	5%
COc1ccc(C(=O)CC(C#N)c2ccc3c(c2)OCO3)cc1OC (stereo not given)	-10	?	4%	.	21µM*	-19%
Cc1ccc(NC(=O)c2csc(-c3ccccc3)c2C)cc1	-23	?	?	?	?	?
COc1cccc(OC)c1C(=O)Nc1ccc(S(=O)(=O)N2CCCCC2)cc1	-3	-2%	-27%	?	-14%	0%
CCN(C(=O)COC(=O)C1CCN(S(=O)(=O)c2ccc3c(c2)OCCO3)CC1)C1CCCCC1	28	16%	8%	-12%	-1%	5%
O=S(=O)(Nc1ccc(N2CCCCC2)cc1)c1ccc(F)cc1	5	16µM*	3%	?	29µM*	5%
FC(F)(F)c1cc(CN2CCCC3(CCNCC3)C2)cc(C(F)(F)F)c1	.	?	.	.	18µM*	.
SMILES	IL1B secr inh	DT40 TDP1 CPT	HT1080-NT tox	ELG1 DNA repair	DT40 TDP1 no CPT	HT1080 IDH1KD tx
COc1ccccc1CN1CCOc2ccc(C(C)(O)CN(C)C)cc2C1 (stereo not given)	.	0%	.	.	2%	.
CCCN1C(=O)/C(=C/c2nc3ccccc3c(=O)[nH]2)c2cc(C)ccc21	13	21µM*	-12%	21%	8.2µM*	-7%
COc1ccc(-c2cnc3c(NC(C)=O)cc(-c4ccsc4)cn23)cc1OC	?	16µM*	-23%	.	21µM*	-28%
Cc1ccc(S(=O)(=O)N(C)c2ccc(OCC(=O)Nc3cccc(-n4cnnn4)c3C)cc2)cc1	13	?	-16%	23µM*	?	-7%
COc1ccc2c(c1)CCN=C2Cc1ccc(OC)c(OC)c1	?	?	-20%	-25%	16µM*	?
Cc1ccc2nc(CN3CCN(S(=O)(=O)c4ccc(C(C)C)cc4)CC3)oc2c1	.	-28%	.	.	-4%	.
Cc1ccc(NC(=O)CSC2=Nc3ccccc3C3CC=NN23)c(C)c1 (stereo not given)	11	21µM*	9%	?	21µM*	-3%
COc1ccc([C@@H]2[C@@H]3C(=O)N(C(C)(C)C)C(=O)[C@@H]3[C@]3(CC(C)C)C(=O)N(c4cccc(Br)c4)C(=O)N23)cc1	-11	?	0%	-8%	-29%	-1%
Cc1ccc(NC(=O)NNC(=O)c2cc3ccccc3cc2O)cc1	12	6%	-3%	0%	0%	9%
CCCCNC(=O)CSc1nc(CCC)nc2ccccc12	-14	23µM*	-8%	-10%	23µM*	-9%
CCc1nc2ccccc2n1Cc1ccc(OC)c(OC)c1	24	?	-13%	-2%	?	-22%
CN(C)CCCNC(=O)CC1C[C@H](C(=O)N2CCCCC2)[C@@]2(CCc3ccccc3)c3[nH]c4ccccc4c3CCN2C1=O (stereo not given in full)	?	21µM*	7%	1%	13µM*	9%
Cc1ccc(C)c(N(C)C(=O)c2cc3c(=O)[nH]c4ccc(C)cc4c3s2)c1	-3	16µM*	-4%	-16%	4.1µM*	6%
CCCn1nnnc1NC(=O)c1ccc2ccccc2c1	49	?	-21%	?	18µM*	-30%
O=C(Nc1ccccc1)c1cc2ccc3ccccc3c2s1	14	6%	-23%	?	0%	-5%
